# According to publication PMC11006913:
# Where a chain is given by its changes, count along the chain named.
# Assays:
# Assay in all cases: PBM; 200 nM protein, PBS
# Conditions in all cases: dsDNA, one strand shown
# [1] = biological target: T1, SIX6 (Homo sapiens, UniProt O95475 114-200, L167M)
# T1 sequence: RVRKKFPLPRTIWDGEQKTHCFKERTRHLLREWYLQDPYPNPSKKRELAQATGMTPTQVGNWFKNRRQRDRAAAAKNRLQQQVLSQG
# [2] = biological target: T2, PAX4 (Homo sapiens, UniProt O43316 9-242)
# T2 sequence: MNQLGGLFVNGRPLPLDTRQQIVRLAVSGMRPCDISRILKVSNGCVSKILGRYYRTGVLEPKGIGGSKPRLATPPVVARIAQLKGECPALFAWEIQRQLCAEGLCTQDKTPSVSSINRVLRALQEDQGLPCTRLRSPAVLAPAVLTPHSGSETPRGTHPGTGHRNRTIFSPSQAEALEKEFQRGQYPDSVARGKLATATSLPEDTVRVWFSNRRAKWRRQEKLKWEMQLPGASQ
# [3] = biological target: T3, PAX4 (Homo sapiens, UniProt O43316 9-242, F177V)
# T3 sequence: T2 sequence with F169V
# [4] = biological target: T4, PAX4 (Homo sapiens, UniProt O43316 9-242, F177Y)
# T4 sequence: T2 sequence with F169Y
# [5] = biological target: VAX1 (Homo sapiens, UniProt Q5SQQ9 86-172)
# [6] = biological target: VAX1 (Homo sapiens, UniProt Q5SQQ9 86-172, T142I)
# [7] = biological target: T5, PAX4 (Homo sapiens, UniProt O43316 9-242, R227W)
# T5 sequence: T2 sequence with R219W
# [8] = biological target: VAX1 (Homo sapiens, UniProt Q5SQQ9 86-172, K157R)
# [9] = biological target: T6, SIX6 (Homo sapiens, UniProt O95475 114-200, L143M)
# T6 sequence: T1 sequence with L30M, M54L
# [10] = biological target: T7, SIX6 (Homo sapiens, UniProt O95475 114-200, L143I)
# T7 sequence: T1 sequence with L30I, M54L
# [11] = biological target: T8, SIX6 (Homo sapiens, UniProt O95475 114-200, T165I)
# T8 sequence: T1 sequence with T52I, M54L
# [12] = biological target: HOXB6 (Homo sapiens, UniProt P17509 132-218, K202E)
# [13] = biological target: ALX1 (Homo sapiens, UniProt Q15699 118-204, L144V)
# [14] = biological target: ALX1 (Homo sapiens, UniProt Q15699 118-204, L144R)
# [15] = biological target: ALX1 (Homo sapiens, UniProt Q15699 118-204)
# [16] = biological target: HOXB6 (Homo sapiens, UniProt P17509 132-218)
# [17] = biological target: HOXD13 (Homo sapiens, UniProt P35453 263-343, T313R)
# [18] = biological target: HOXD13 (Homo sapiens, UniProt P35453 263-343)
# [19] = biological target: PROP1 (Homo sapiens, UniProt O75360 56-141)
# [20] = biological target: PROP1 (Homo sapiens, UniProt O75360 56-141, R99H)
# [21] = biological target: HOXD13 (Homo sapiens, UniProt P35453 263-343, T313A)
# [22] = biological target: HOXC9 (Homo sapiens, UniProt P31274 178-260, R222W)
# [23] = biological target: PROP1 (Homo sapiens, UniProt O75360 56-141, F88S)
# [24] = biological target: T9, NKX2-6 (Homo sapiens, UniProt A6NCS4 118-204, R150C)
# T9 sequence: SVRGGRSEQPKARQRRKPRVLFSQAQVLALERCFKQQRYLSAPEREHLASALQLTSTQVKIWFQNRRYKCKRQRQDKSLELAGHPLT
# [25] = biological target: HOXA2 (Homo sapiens, UniProt O43364 129-215, R185T)
# [26] = biological target: HOXA2 (Homo sapiens, UniProt O43364 129-215, R185K)
# [27] = biological target: HOXA2 (Homo sapiens, UniProt O43364 129-215, Y150S)
# [28] = biological target: HOXA2 (Homo sapiens, UniProt O43364 129-215)
# HOXA2 (Homo sapiens, UniProt O43364 129-215), sequence (O43364 129-215): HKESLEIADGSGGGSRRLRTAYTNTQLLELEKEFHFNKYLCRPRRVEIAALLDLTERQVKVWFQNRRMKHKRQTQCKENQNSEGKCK
# HOXB6 (Homo sapiens, UniProt P17509 132-218), sequence (P17509 132-218): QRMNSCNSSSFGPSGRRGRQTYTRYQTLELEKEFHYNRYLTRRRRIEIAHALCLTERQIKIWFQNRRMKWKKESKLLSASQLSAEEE
# HOXB6 (Homo sapiens, UniProt P17509 132-218, K202E), sequence (P17509 132-218 K202E): as the sequence (P17509 132-218) above, with K71E counted along it
# HOXD13 (Homo sapiens, UniProt P35453 263-343), sequence (P35453 263-343): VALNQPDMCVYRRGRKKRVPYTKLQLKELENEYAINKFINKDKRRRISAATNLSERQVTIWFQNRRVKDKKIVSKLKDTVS
# HOXC9, sequence (P31274 178-260 R222W): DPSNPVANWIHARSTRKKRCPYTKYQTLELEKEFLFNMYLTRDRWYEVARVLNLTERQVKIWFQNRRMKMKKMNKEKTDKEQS
# PROP1 (Homo sapiens, UniProt O75360 56-141), sequence (O75360 56-141): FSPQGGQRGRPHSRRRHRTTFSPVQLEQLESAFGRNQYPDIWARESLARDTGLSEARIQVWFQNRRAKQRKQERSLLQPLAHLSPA
# VAX1 (Homo sapiens, UniProt Q5SQQ9 86-172, T142I), sequence (Q5SQQ9 86-172 T142I): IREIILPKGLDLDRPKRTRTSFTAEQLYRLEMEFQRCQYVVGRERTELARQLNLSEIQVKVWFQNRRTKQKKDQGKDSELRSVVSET
# HOXD13 (Homo sapiens, UniProt P35453 263-343, T313A), sequence (P35453 263-343 T313A): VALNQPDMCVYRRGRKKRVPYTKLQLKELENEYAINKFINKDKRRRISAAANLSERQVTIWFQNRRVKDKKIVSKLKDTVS
# PROP1 (Homo sapiens, UniProt O75360 56-141, R99H), sequence (O75360 56-141 R99H): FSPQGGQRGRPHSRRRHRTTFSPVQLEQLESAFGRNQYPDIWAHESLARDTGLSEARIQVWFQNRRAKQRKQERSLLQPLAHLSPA
# HOXD13 (Homo sapiens, UniProt P35453 263-343, T313R), sequence (P35453 263-343 T313R): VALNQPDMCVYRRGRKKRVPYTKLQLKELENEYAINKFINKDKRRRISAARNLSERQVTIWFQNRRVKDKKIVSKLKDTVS
# ALX1 (Homo sapiens, UniProt Q15699 118-204), sequence (Q15699 118-204): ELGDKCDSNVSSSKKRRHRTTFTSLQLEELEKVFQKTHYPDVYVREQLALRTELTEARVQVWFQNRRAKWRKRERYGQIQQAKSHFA
# HOXA2 (Homo sapiens, UniProt O43364 129-215, R185T), sequence (O43364 129-215 R185T): as the sequence (O43364 129-215) above, with R57T counted along it
# ALX1 (Homo sapiens, UniProt Q15699 118-204, L144R), sequence (Q15699 118-204 L144R): as the sequence (Q15699 118-204) above, with L27R counted along it
# VAX1 (Homo sapiens, UniProt Q5SQQ9 86-172, K157R), sequence (Q5SQQ9 86-172 K157R): as the sequence (Q5SQQ9 86-172 T142I) above, with I57T, K72R counted along it
# ALX1 (Homo sapiens, UniProt Q15699 118-204, L144V), sequence (Q15699 118-204 L144V): as the sequence (Q15699 118-204) above, with L27V counted along it
# VAX1 (Homo sapiens, UniProt Q5SQQ9 86-172), sequence (Q5SQQ9 86-172): as the sequence (Q5SQQ9 86-172 T142I) above, with I57T counted along it
# PROP1 (Homo sapiens, UniProt O75360 56-141, F88S), sequence (O75360 56-141 F88S): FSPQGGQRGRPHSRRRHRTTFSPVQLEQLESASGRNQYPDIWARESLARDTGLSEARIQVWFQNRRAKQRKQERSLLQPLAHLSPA
# HOXA2 (Homo sapiens, UniProt O43364 129-215, R185K), sequence (O43364 129-215 R185K): as the sequence (O43364 129-215) above, with R57K counted along it
# HOXA2 (Homo sapiens, UniProt O43364 129-215, Y150S), sequence (O43364 129-215 Y150S): as the sequence (O43364 129-215) above, with Y22S counted along it
sequence,measurement,setting,value
GGGGTATA,binding signal,[1],"10.7 upbm affinity estimate (log intensity, higher = more binding, comparable within an allelic series)"
CACGTATC,binding signal,[1],"10.2 upbm affinity estimate (log intensity, higher = more binding, comparable within an allelic series)"
CCGTATCG,binding signal,[1],"9.97 upbm affinity estimate (log intensity, higher = more binding, comparable within an allelic series)"
GTATCGGA,binding signal,[1],"10.1 upbm affinity estimate (log intensity, higher = more binding, comparable within an allelic series)"
AATTGCGA,binding signal,[2],"10.7 upbm affinity estimate (log intensity, higher = more binding, comparable within an allelic series)"
same,binding signal,[3],"9.91 upbm affinity estimate (log intensity, higher = more binding, comparable within an allelic series)"
same,binding signal,[4],"10 upbm affinity estimate (log intensity, higher = more binding, comparable within an allelic series)"
same,binding signal,[5],"9.89 upbm affinity estimate (log intensity, higher = more binding, comparable within an allelic series)"
same,binding signal,[6],"9.67 upbm affinity estimate (log intensity, higher = more binding, comparable within an allelic series)"
same,binding signal,[7],"10.1 upbm affinity estimate (log intensity, higher = more binding, comparable within an allelic series)"
same,binding signal,[8],"9.62 upbm affinity estimate (log intensity, higher = more binding, comparable within an allelic series)"
CCAATCAG,binding signal,[2],"10.5 upbm affinity estimate (log intensity, higher = more binding, comparable within an allelic series)"
same,binding signal,[3],"9.65 upbm affinity estimate (log intensity, higher = more binding, comparable within an allelic series)"
same,binding signal,[4],"9.83 upbm affinity estimate (log intensity, higher = more binding, comparable within an allelic series)"
same,binding signal,[7],"9.74 upbm affinity estimate (log intensity, higher = more binding, comparable within an allelic series)"
GAGATATA,binding signal,[1],"10.8 upbm affinity estimate (log intensity, higher = more binding, comparable within an allelic series)"
ATATACCC,binding signal,[1],"11.1 upbm affinity estimate (log intensity, higher = more binding, comparable within an allelic series)"
same,binding signal,[9],"10.9 upbm affinity estimate (log intensity, higher = more binding, comparable within an allelic series)"
same,binding signal,[10],"10.4 upbm affinity estimate (log intensity, higher = more binding, comparable within an allelic series)"
same,binding signal,[11],"11 upbm affinity estimate (log intensity, higher = more binding, comparable within an allelic series)"
ACCGATAC,binding signal,[1],"10.2 upbm affinity estimate (log intensity, higher = more binding, comparable within an allelic series)"
GAATTGAA,binding signal,[2],"10.6 upbm affinity estimate (log intensity, higher = more binding, comparable within an allelic series)"
same,binding signal,[3],"10.1 upbm affinity estimate (log intensity, higher = more binding, comparable within an allelic series)"
same,binding signal,[7],"10.1 upbm affinity estimate (log intensity, higher = more binding, comparable within an allelic series)"
AATAACGG,binding signal,[2],"10.8 upbm affinity estimate (log intensity, higher = more binding, comparable within an allelic series)"
same,binding signal,[3],"10 upbm affinity estimate (log intensity, higher = more binding, comparable within an allelic series)"
same,binding signal,[4],"10.1 upbm affinity estimate (log intensity, higher = more binding, comparable within an allelic series)"
same,binding signal,[7],"10.1 upbm affinity estimate (log intensity, higher = more binding, comparable within an allelic series)"
TTAGTCAA,binding signal,[2],"10.9 upbm affinity estimate (log intensity, higher = more binding, comparable within an allelic series)"
same,binding signal,[3],"10.1 upbm affinity estimate (log intensity, higher = more binding, comparable within an allelic series)"
same,binding signal,[4],"10.2 upbm affinity estimate (log intensity, higher = more binding, comparable within an allelic series)"
same,binding signal,[7],"10.2 upbm affinity estimate (log intensity, higher = more binding, comparable within an allelic series)"
ATATACCA,binding signal,[1],"10.7 upbm affinity estimate (log intensity, higher = more binding, comparable within an allelic series)"
AGGTATAT,binding signal,[1],"10.8 upbm affinity estimate (log intensity, higher = more binding, comparable within an allelic series)"
CCACGTTA,binding signal,[2],"10.7 upbm affinity estimate (log intensity, higher = more binding, comparable within an allelic series)"
same,binding signal,[3],"10.1 upbm affinity estimate (log intensity, higher = more binding, comparable within an allelic series)"
same,binding signal,[4],"10.1 upbm affinity estimate (log intensity, higher = more binding, comparable within an allelic series)"
same,binding signal,[7],"10.2 upbm affinity estimate (log intensity, higher = more binding, comparable within an allelic series)"
GGGATATA,binding signal,[1],"10.8 upbm affinity estimate (log intensity, higher = more binding, comparable within an allelic series)"
GTTAACCA,binding signal,[2],"10.5 upbm affinity estimate (log intensity, higher = more binding, comparable within an allelic series)"
same,binding signal,[3],"9.85 upbm affinity estimate (log intensity, higher = more binding, comparable within an allelic series)"
same,binding signal,[4],"9.89 upbm affinity estimate (log intensity, higher = more binding, comparable within an allelic series)"
same,binding signal,[7],"9.96 upbm affinity estimate (log intensity, higher = more binding, comparable within an allelic series)"
ATTTTGGA,binding signal,[2],"10.5 upbm affinity estimate (log intensity, higher = more binding, comparable within an allelic series)"
same,binding signal,[4],"10 upbm affinity estimate (log intensity, higher = more binding, comparable within an allelic series)"
GGCGATAC,binding signal,[1],"10.1 upbm affinity estimate (log intensity, higher = more binding, comparable within an allelic series)"
ACTGATGC,binding signal,[2],"10.6 upbm affinity estimate (log intensity, higher = more binding, comparable within an allelic series)"
same,binding signal,[3],"9.94 upbm affinity estimate (log intensity, higher = more binding, comparable within an allelic series)"
same,binding signal,[4],"10 upbm affinity estimate (log intensity, higher = more binding, comparable within an allelic series)"
same,binding signal,[7],"10 upbm affinity estimate (log intensity, higher = more binding, comparable within an allelic series)"
GGTATCGA,binding signal,[1],"10.4 upbm affinity estimate (log intensity, higher = more binding, comparable within an allelic series)"
GACCGAGC,binding signal,[12],"8.96 upbm affinity estimate (log intensity, higher = more binding, comparable within an allelic series)"
same,binding signal,[13],"6.39 upbm affinity estimate (log intensity, higher = more binding, comparable within an allelic series)"
same,binding signal,[14],"6.24 upbm affinity estimate (log intensity, higher = more binding, comparable within an allelic series)"
same,binding signal,[15],"6.33 upbm affinity estimate (log intensity, higher = more binding, comparable within an allelic series)"
same,binding signal,[16],"8.92 upbm affinity estimate (log intensity, higher = more binding, comparable within an allelic series)"
AATTTAAT,binding signal,[12],"9.98 upbm affinity estimate (log intensity, higher = more binding, comparable within an allelic series)"
same,binding signal,[17],"10.4 upbm affinity estimate (log intensity, higher = more binding, comparable within an allelic series)"
same,binding signal,[18],"11.5 upbm affinity estimate (log intensity, higher = more binding, comparable within an allelic series)"
same,binding signal,[4],"10.9 upbm affinity estimate (log intensity, higher = more binding, comparable within an allelic series)"
same,binding signal,[19],"11.2 upbm affinity estimate (log intensity, higher = more binding, comparable within an allelic series)"
same,binding signal,[20],"10.7 upbm affinity estimate (log intensity, higher = more binding, comparable within an allelic series)"
same,binding signal,[21],"11.3 upbm affinity estimate (log intensity, higher = more binding, comparable within an allelic series)"
same,binding signal,[22],"11.1 upbm affinity estimate (log intensity, higher = more binding, comparable within an allelic series)"
same,binding signal,[23],"7.76 upbm affinity estimate (log intensity, higher = more binding, comparable within an allelic series)"
AACTACTT,binding signal,[12],"9.54 upbm affinity estimate (log intensity, higher = more binding, comparable within an allelic series)"
same,binding signal,[24],"11.2 upbm affinity estimate (log intensity, higher = more binding, comparable within an allelic series)"
same,binding signal,[16],"10.1 upbm affinity estimate (log intensity, higher = more binding, comparable within an allelic series)"
AGATATCC,binding signal,[9],"10.9 upbm affinity estimate (log intensity, higher = more binding, comparable within an allelic series)"
ATCTGATC,binding signal,[9],"11 upbm affinity estimate (log intensity, higher = more binding, comparable within an allelic series)"
same,binding signal,[10],"10.4 upbm affinity estimate (log intensity, higher = more binding, comparable within an allelic series)"
CAGCAGGG,binding signal,[12],"9.1 upbm affinity estimate (log intensity, higher = more binding, comparable within an allelic series)"
same,binding signal,[25],"7.49 upbm affinity estimate (log intensity, higher = more binding, comparable within an allelic series)"
same,binding signal,[26],"10.3 upbm affinity estimate (log intensity, higher = more binding, comparable within an allelic series)"
same,binding signal,[27],"10.3 upbm affinity estimate (log intensity, higher = more binding, comparable within an allelic series)"
same,binding signal,[28],"7.08 upbm affinity estimate (log intensity, higher = more binding, comparable within an allelic series)"
same,binding signal,[16],"9.13 upbm affinity estimate (log intensity, higher = more binding, comparable within an allelic series)"
